Hit rate of the full screen: of about 69,000 compounds, about 8,600 (12%) showed an effect of 50% or more. The sample as a whole holds a higher share of strong results than the screen did.
System: Plasmodium berghei
Assay: Screen against P. berghei liver stage (PbLuc), transformed with Luciferase, at 10uM
Format: functional, HepG2
Conditions: tested at 10 uM

| SMILES | INHIBITION |
| --- | --- |
| COCCNC(=O)[C@H]1CC[C@@H]2[C@@H](CCN2c2ncc(F)cn2)O1 | 0.734% |
| COCCN(CCC#N)Cn1cc(Cl)cn1 | 5.29% |
| O=C1COC2(CCN(CC3CC3)CC2)CN1c1cncnc1 | -33.3% |
| O=C(c1ccccc1F)N1CC[C@@H]2CN(c3ncccn3)CCO[C@@H]2C1 | 69.5% |
| CC(C)n1c(C(=O)N2CCCC2)nc2c1CCN(C)C2 | 9.79% |
| Cc1nc(C2CCCN2CC(=O)NCCc2ccc(Cl)cc2)no1 (configuration not stated) | 44.1% |
| CN(C)C(=O)N1CC2(CCNCC2)c2cc(Cl)ccc21 | 83.5% |
| OC1(CN(Cc2cccnc2)C2CCCCC2)CNCCOC1 (configuration not stated) | 41.8% |
| Cc1cccc(OCC(=O)NS(=O)(=O)Cc2ccccc2)c1 | 22.9% |
| CCc1ccc(C(=O)N2CCCN(Cc3csc(CC)n3)CC2)o1 | -7.25% |
| CN(C)CC1(O)CCCN(C(=O)Cn2ccc3ccccc32)CC1 (configuration not stated) | 89.9% |
| COC(=O)CNC(=O)c1nc(Br)sc1C(C)C | 45.3% |
| Cc1nc(CN(C)C(=O)CN(C)C)nc2c1CCC(=O)N2CCC(C)C | 7.43% |
| Cn1ccnc1CN1CCC2(CC(=O)N(c3ccsc3)C2)C1 (configuration not stated) | 53.2% |
| Cc1cccc(-c2noc(CN3CCn4c(nnc4C4CC4)C3)n2)c1 | -14.8% |
| Cc1nnsc1CNC(=O)c1ccc2c(c1)nc(N1CCOCC1)n2C | -24.6% |
| Cc1cc(C)n(C2CCN(c3ncnc4c3CCNCC4)C2)n1 (configuration not stated) | 42.1% |
| O=C(COC1CCCC1)N1C[C@@H]2COC[C@]2(COc2cccnc2)C1 | 40.3% |
| Cc1ncsc1C(=O)Nc1ccccn1 | 25.2% |
| Cc1cnn(CC(C)NCc2ccc(-n3cccn3)cc2)c1 (configuration not stated) | -1.58% |
| CCN1C[C@H]2CCN(C(C)=O)CC[C@H]2S1(=O)=O | -26.8% |
| Cc1cccc(N(CCC(N)=O)C(=O)c2cc(-n3cccn3)ccn2)c1 | 8.92% |
| N#Cc1cccnc1OC1CCNCC1 | 5.58% |

| SMILES | INHIBITION |
| --- | --- |
| O=C(NC1CCCC1)[C@@H]1CN(Cc2nccs2)C[C@H]2OCC[C@H]21 | 32.4% |
| CC(=O)N1CCC(c2nn(C)c(=O)n2-c2ccccc2)CC1 | 35.2% |
| Cc1ccc(CNC(=O)C2CCNC(=O)C2)c(OCCC(C)C)c1 (configuration not stated) | 58.4% |
| COc1ccc(CN(C)[C@@H]2CN(C(=O)c3ccccc3)C[C@H]2O)cc1 | 25.6% |
| NC(=O)c1cc(-n2cc(-c3cccc(C(=O)O)c3)cn2)cs1 | 5.17% |
| CN(Cc1cn2c(n1)CN(Cc1ccc(F)cc1)CC2)Cc1ccco1 | 59% |
| CNC(=O)c1cc2c(nc1NCC(C)C)CCN(c1ncccn1)CC2 | 85.4% |
| O=C(c1cccc(-n2cccn2)c1)N1CCCOC(CN2CCCC2)C1 (configuration not stated) | 13.7% |
| CCCc1nnc2sc(CC3CN(Cc4ccccc4)CCO3)nn12 (configuration not stated) | 59.2% |
| CCN1CC2(CCC1=O)CCN(c1ccc(C(C)=O)cn1)CC2 | 5.46% |
| Cc1cc(=O)n2ncnc2n1CC(O)c1cc(F)ccc1F (configuration not stated) | -4.74% |
| CCCn1ccnc1CN1CCN(C2CCOCC2)CC(C(N)=O)C1 (configuration not stated) | 20.8% |
| COc1ccc(-c2c(C(C)C)nn3c(=N)c(C#N)n[nH]c23)cc1 | 53.1% |
| CCOc1ncccc1C(=O)N1CCCC(n2nc(C)cc2C)C1 (configuration not stated) | 0.0996% |
| CC(Cn1cccn1)NC(=O)c1ccsc1 (configuration not stated) | 15.7% |
| CC(C)[C@H]1CN(Cc2nccn2C)C[C@@H]1NC(=O)CCS(C)(=O)=O | 12.9% |
| Cc1cc(C)cc(C(=O)N2CCCC3(CCCC(=O)N3C)C2)c1 (configuration not stated) | -15.9% |
| CC(=O)N(C)c1nc(CN2CCCC2Cn2nc(C)cc2C)cs1 (configuration not stated) | -14.7% |
| CC1c2ncc(COCC3CC3)n2CCN1C(=O)c1ccnnc1 (configuration not stated) | -27% |
| Cc1ncc(CNC2CCc3nc(C(C)C)nn3C2)s1 (configuration not stated) | 24.7% |
| Nc1cc2c(nn1)CCN(C(=O)CCCC1CCCCC1)C2 | 70.8% |
| O=C1Nc2ccccc2CNC12CCN(CC1CCNC1)CC2 (configuration not stated) | 29.2% |
| CNC(=O)[C@H]1C[C@@H]2CN(C(=O)c3ccncc3)C[C@@H]2N1S(C)(=O)=O | 20.4% |

| SMILES | INHIBITION |
| --- | --- |
| CSc1cccc(NC(C)C(=O)Nc2nccs2)c1 (configuration not stated) | 44.4% |
| Cc1cccc(OCCSCCn2nc3ccccn3c2=O)c1 | 22% |
| O=C1CC2(CNCCN(C(=O)Nc3ccccc3)C2)CN1 (configuration not stated) | 16.1% |
| CCSc1ccc(C(=O)N2CCCCC2C(=O)NC(C)(C)C)cn1 (configuration not stated) | 29.7% |
| COCCCC1(C(=O)O)CCCN(Cc2cc3c(cc2C)OCCO3)C1 (configuration not stated) | -31.4% |
| Cc1ccc(C(=O)N2CCC[C@@H]2Cn2nnc3c(O)nc(C)nc32)cc1 | 23.4% |
| Cc1ccnc(NC(=O)c2ccc(Br)o2)c1 | -51.5% |
| COCCN1C(=O)C[C@H]2[C@H]1CCN2Cc1ccccc1 | 54.4% |
| CC(Cn1cccn1)NC(=O)c1cc(C2CC2)nc2c1cnn2C (configuration not stated) | -6.18% |
| CCOCCCn1c(NC(=O)c2ccnc(C)n2)nc2ccccc21 | 25.4% |
| CC(O)CN(C)c1cc(C(F)(F)F)nc(-c2cccnc2)n1 (configuration not stated) | 16.6% |
| Cc1nnc(C(C)N2CCCN(Cc3ccc(C#N)cc3)CC2)o1 (configuration not stated) | 24% |
| Cc1cnn(CC2CCCN2Cc2c(C)noc2C)c1 (configuration not stated) | 5.983% |
| CCN(C(=O)c1cccc2c1OCO2)c1ccccc1 | 55.9% |
| CCc1c(C)nc2cc(-c3nccn3C)nn2c1N1CCCC(CO)C1 (configuration not stated) | 10.62% |
| Cc1ccc(N2C[C@@H]3CCCO[C@@H]3[C@H](N3CCCC3)C2)nn1 | 20.1% |
| O=C(N[C@@H]1CN(CCc2ccc(F)cc2)C[C@H]1O)c1cscn1 | 54.5% |
| CC(C)c1cc(C(=O)N2CCN(CC3CC3)[C@@H]3CS(=O)(=O)C[C@@H]32)on1 | 42.1% |
| Cc1ccc(C(=O)N2CCOCC3(CCN(C4CCOCC4)C3)C2)o1 (configuration not stated) | 14.1% |
| COc1cccc(CN(C)Cc2c(C)noc2C)c1OC | -6.61% |
| Cc1nnc(CN(C)CC2CCCN2c2cccnn2)o1 (configuration not stated) | 19.5% |
| O=C(c1cc2cc(F)ccc2[nH]1)N1CCC(Nc2cccnn2)CC1 | 22.3% |
| Cc1c(C)n(CC(O)CN2CCC(C)CC2)c2c(Cl)cccc12 (configuration not stated) | 37.3% |

| SMILES | INHIBITION |
| --- | --- |
| CN(C)c1ccc(C(=O)N2CCCc3cc(OC(F)(F)F)ccc32)cn1 | 26.7% |
| Cn1ccc(CN2CCC(Oc3ccccc3)CC2)cc1=O | 25.6% |
| CC(=O)N1CC(C)CN(C(=O)c2cscn2)c2ccccc21 (configuration not stated) | -5.26% |
| O=C(Cc1ccc(F)cc1)N1CCCC(c2n[nH]c3nccnc23)C1 (configuration not stated) | 23.2% |
| CCOC(=O)CN1CCC(C(=O)c2cc(F)ccc2F)CC1 | 32.6% |
| CN(C)CCN1C(=O)C[C@@H]2[C@@H]1CCN2S(=O)(=O)c1ccccc1 | -71.3% |
| CO[C@@H]1CCN(c2ncc(F)cn2)[C@@H]2CN(CC3CC3)C[C@@H]21 | 60.3% |
| CC(C)n1ccnc1CN1CCCN(C(=O)c2cnc[nH]2)CC1 | 46.3% |
| Cc1noc(C)c1-c1cc(CCC2CN(CCC(N)=O)CCO2)ncn1 (configuration not stated) | -2.2555% |
| Cn1cccc1C(=O)N1CCc2c(CNS(C)(=O)=O)cncc2C1 | -7.29% |
| COc1cc(C2Nc3cc(Cl)ccc3C3=NCCN32)ccc1O (configuration not stated) | -43% |
| CCCc1nc(C(C)(C)NC(=O)C2CC(=O)N(CC(C)C)C2)no1 (configuration not stated) | -5.25% |
| O=C(C1CC1)N1C[C@H]2CCCN(S(=O)(=O)c3ccc4c(c3)CCC4)[C@H]2C1 | 58.8% |
| Cn1nccc1-c1ccc2nc(C3CCN(CC4CC4)CC3)nn2c1 | 38.2% |
| CCOc1ncccc1CNc1nnc(C)c(C)c1C#N | -23.45% |
| COC(=O)NCc1cc2n(n1)CCCN(C(C)=O)C2 | 9.3% |
| Cn1ncc2c(NCCCOc3cccnc3)nc(C3CCCC3)nc21 | 44.8% |
| Cc1ncoc1C(=O)N1CCOC(CCCC(C)C)C1 (configuration not stated) | -7.81% |
| CCc1noc(C(C)N(C)CC(=O)Nc2cccc(C)c2C)n1 (configuration not stated) | 41.4% |
| c1nc2c(c(N3CCOCC3)n1)CCNCC2 | 27.5% |
| CCc1ccc(S(=O)(=O)N2CCCC3(CCCN3S(C)(=O)=O)C2)cc1 (configuration not stated) | -12.2% |
| c1ccc2c(c1)CC(n1ccnc1-c1cc3n(n1)CCNC3)CO2 (configuration not stated) | 43.9% |
| CNC(=O)CN1CCC(OCc2ccc(Cl)c(Cl)c2)CC1 | 65.6% |

| SMILES | INHIBITION |
| --- | --- |
| c1cnc(N2CCOCC3(CCCN(Cc4cccs4)C3)C2)nc1 (configuration not stated) | 67.2% |
| c1ccc(N2CC[C@H](OCC3CC3)[C@@H]2Cc2cccnc2)nc1 | 37.5% |
| C[C@H]1CN(C(=O)c2cccc(F)c2Cl)CCN1S(C)(=O)=O | 61.1% |
| c1ccc(NCCn2cc(C3CCCNC3)nn2)cc1 (configuration not stated) | 56.6% |
| CC(C)c1nnc(CN2CCN(CC(O)c3ccccc3)CC2)o1 (configuration not stated) | 36.1% |
| O=C(c1ccccc1)N1C[C@@H]2CCCO[C@@H]2[C@H](N2CCCC2)C1 | 52.6% |
| COCCc1noc(-c2cc(Cl)c3c(c2)OCCCO3)n1 | -119% |
| CCn1cc2c(n1)C(COC)CN(c1ccc(C)nn1)C2 (configuration not stated) | 36.2% |
| O=C(c1cccc(F)c1)N1CCN2C[C@H](OCc3cccnc3)C[C@H]2C1 | 17.1% |
| CN(Cc1ccccc1F)C(=O)c1cc(Cl)c[nH]1 | 15.4% |
| CC(=O)NC1CCCN(c2ccc(C#N)cc2C(F)(F)F)C1 (configuration not stated) | -17.9% |
| COc1cccc2ccc(N3CCC(O)(c4ccc(C)cn4)CC3)nc12 | -44.2% |
| CC(C)(C)c1n[nH]cc1CN1CCc2nc3ccsc3c(=O)n2CC1 | 50.6% |
| O=C(C(c1ccccc1)S(=O)(=O)c1ccccn1)N1CCCCC1 (configuration not stated) | 24.7% |
| CSCCC(=O)N1CCN(CC(O)C(C)(C)C)CC1 (configuration not stated) | -46.4% |
| CC1(C)CC(N(Cc2cccnc2)Cc2cccc(F)c2)CC(C)(C)N1 | 75.3% |
| Cc1nc(CN2CCCC(Nc3ncnc4ccsc34)C2)no1 (configuration not stated) | 79.1% |
| O=C(CCn1cccn1)NCC(c1cccs1)N1CCOCC1 (configuration not stated) | 56.1% |
| CCOc1ccc(OCC(O)CN2CCN(S(C)(=O)=O)CC2)cc1 (configuration not stated) | -67.3% |
| COCCCNC(=O)Cn1c(C)cc(=O)n2nc(-c3cccs3)nc12 | 49.1% |

Reference: ChEMBL document CHEMBL4513216, “Probing the Open Global Health Chemical Diversity Library for Multistage-Active Starting Points for Next-Generation Antimalarials” (ACS Infect Dis, 2020)
